PubChem BioAssay (Tox21)
Results filed as inconclusive are left out. A call without a number means that no potency is given here. The source holds several records for some structures; these can differ, active in one and inactive in another. Calls of active or inactive are those of the source. Unless noted, calls come from the whole dose curve; as a rule, active = well fitted curve in the direction sought with a large enough effect in the repeat runs; inconclusive = weak or mixed curves; inactive = no such curve, though single readings can be large; an effect the other way counts as inactive or inconclusive.

Assays:
[1] = qHTS assay to identify small molecule antagonists of the peroxisome proliferator-activated receptor delta (PPARd) signaling pathway - cell viability counter screen (AID 743213); note: nearly all actives have a fitted effect of over 50% in size
Outline: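 CellTiter-Glo was added to PPARd-bla HEK293H wells following 17 h compound treatment in the presence of 300 nM L165041. Luminescence was recorded after 30 min at room temperature.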

[2] = target: Peroxisome proliferator-activated receptor delta (Homo sapiens) (UniProt Q03181); assay: qHTS assay to identify small molecule antagonists of the peroxisome proliferator-activated receptor delta (PPARd) signaling pathway (AID 743215; active = well fitted inhibition curve with a large enough effect in the signal ratio in the repeat runs, not every such curve was filed as active; the % refers to the signal ratio;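 note: cells stimulated with agonist L165041 at 300 nM final during compound exposure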; note: potency is the fitted concentration of half-maximal effect)
Chain of Peroxisome proliferator-activated receptor delta (Homo sapiens) (Q03181 whole entry, looked up): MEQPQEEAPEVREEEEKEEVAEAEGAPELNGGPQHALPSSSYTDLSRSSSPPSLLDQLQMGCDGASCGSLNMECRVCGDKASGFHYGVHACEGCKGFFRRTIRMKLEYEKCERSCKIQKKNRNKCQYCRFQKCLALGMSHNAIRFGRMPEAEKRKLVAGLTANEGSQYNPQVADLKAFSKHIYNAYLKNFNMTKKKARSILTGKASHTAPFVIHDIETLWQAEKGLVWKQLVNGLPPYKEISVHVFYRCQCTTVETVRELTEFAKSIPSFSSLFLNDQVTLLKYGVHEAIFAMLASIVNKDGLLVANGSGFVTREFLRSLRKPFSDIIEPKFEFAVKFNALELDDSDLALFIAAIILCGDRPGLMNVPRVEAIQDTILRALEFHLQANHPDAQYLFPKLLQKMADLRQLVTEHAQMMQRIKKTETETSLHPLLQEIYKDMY
Outline: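 Inhibition of L165041-driven (300 nM final) PPARd signaling is scored in HEK293H UAS-bla cells. Exposure lasts 17 h at 37 C; beta-lactamase activity is then read by FRET substrate fluorescence after 2 h at room temperature.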

[3] = target: Bile acid receptor (Homo sapiens) (UniProt Q96RI1); assay: qHTS assay to identify small molecule antagonists of the farnesoid-X-receptor (FXR) signaling pathway (AID 743217; active = well fitted inhibition curve with a large enough effect in the signal ratio in the repeat runs, not every such curve was filed as active; the % refers to the signal ratio)
Chain of Bile acid receptor (Homo sapiens) (Q96RI1 whole entry, looked up): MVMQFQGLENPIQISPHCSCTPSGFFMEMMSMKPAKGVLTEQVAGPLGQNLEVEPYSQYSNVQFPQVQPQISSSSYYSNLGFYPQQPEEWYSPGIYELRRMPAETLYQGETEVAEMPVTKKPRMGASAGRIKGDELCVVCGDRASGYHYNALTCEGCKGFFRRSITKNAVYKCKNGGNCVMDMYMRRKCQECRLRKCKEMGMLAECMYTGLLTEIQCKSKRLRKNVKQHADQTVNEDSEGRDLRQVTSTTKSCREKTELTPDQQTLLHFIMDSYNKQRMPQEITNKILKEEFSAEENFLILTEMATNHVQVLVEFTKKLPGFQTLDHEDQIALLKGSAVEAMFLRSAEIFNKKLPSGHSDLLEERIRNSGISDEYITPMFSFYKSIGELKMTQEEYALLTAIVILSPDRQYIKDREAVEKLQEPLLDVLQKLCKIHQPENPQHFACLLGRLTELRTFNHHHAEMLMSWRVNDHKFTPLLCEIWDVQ
Outline: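 Antagonist mode against 50 uM (final) chenodeoxycholic acid stimulation in FXR-bla HEK 293T cells, 16 h at 37 °C. Inhibition detected as reduced beta-lactamase activity via LiveBLAzer B/G FRET fluorescence after 2 h at room temperature.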

[4] = qHTS assay to identify small molecule agonists of the farnesoid-X-receptor (FXR) signaling pathway - cell viability counter screen (AID 743218); note: nearly all actives have a fitted effect of over 45% in size
Outline: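 Cytotoxicity counter-screen run in parallel, same wells: FXR-UAS-bla HEK 293T cells dosed 16 h at 37 C, viability read by CellTiter-Glo luminescence after 30 min at room temperature.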

[5] = target: Bile acid receptor (Homo sapiens) (UniProt Q96RI1); assay: qHTS assay to identify small molecule agonists of the farnesoid-X-receptor (FXR) signaling pathway (AID 743220; active = well fitted activation curve with a large enough effect in the signal ratio in the repeat runs, not every such curve was filed as active; the % refers to the signal ratio)
Outline: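 Beta-lactamase reporter under UAS control in GeneBLAzer FXR HEK 293T cells (5000/well) measured with LiveBLAzer FRET substrate after 2 h at room temperature. Compound exposure lasted 16 h at 37C.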

[6] = qHTS assay to identify small molecule antagonists of the farnesoid-X-receptor (FXR) signaling pathway - cell viability counter screen (AID 743221; active = well fitted cell-killing curve with a large enough effect in the repeat runs, not every such curve was filed as active; note: nearly all actives have a fitted effect of over 50% in size)
Outline: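 Multiplexed counter screen: viability of FXR-bla HEK 293T cells under agonist stimulation by chenodeoxycholic acid (50 uM, final) and test compound for 16 h at 37 C, measured by CellTiter-Glo luminescence in the reporter wells.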

[7] = target: Vitamin D3 receptor (Homo sapiens) (UniProt P11473); assay: qHTS assay to identify small molecule antagonists of the vitamin D receptor (VDR) signaling pathway (AID 743223; active = well fitted inhibition curve with a large enough effect in the signal ratio in the repeat runs, not every such curve was filed as active; the % refers to the signal ratio)
Chain of Vitamin D3 receptor (Homo sapiens) (P11473 whole entry, looked up): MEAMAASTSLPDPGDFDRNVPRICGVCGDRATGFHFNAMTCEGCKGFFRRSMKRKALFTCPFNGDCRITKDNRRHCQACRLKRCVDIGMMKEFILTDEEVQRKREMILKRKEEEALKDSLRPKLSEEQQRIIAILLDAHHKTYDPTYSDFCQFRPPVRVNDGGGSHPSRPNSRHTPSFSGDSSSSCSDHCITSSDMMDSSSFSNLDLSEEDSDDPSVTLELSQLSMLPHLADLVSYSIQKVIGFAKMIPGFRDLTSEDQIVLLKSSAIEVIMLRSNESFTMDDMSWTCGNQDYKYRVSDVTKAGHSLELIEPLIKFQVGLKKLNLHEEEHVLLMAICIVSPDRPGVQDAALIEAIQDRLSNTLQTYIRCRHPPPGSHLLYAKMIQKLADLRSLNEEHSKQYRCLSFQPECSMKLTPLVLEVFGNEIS
Outline: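 Cells carrying a VDR-driven beta-lactamase reporter (VDR-bla) were co-treated with compound and 3 nM final 1alpha,25-dihydroxyvitamin D3 for 16 h at 37C; reporter activity was measured as FRET substrate fluorescence after 2 h at room temperature.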

[8] = qHTS assay to identify small molecule agonists of the vitamin D receptor (VDR) signaling pathway - cell viability counter screen (AID 743224); note: nearly all actives have a fitted effect of over 50% in size; note: potency is the fitted concentration of half-maximal effect
Outline: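 Viability is measured in the same wells as the VDR-bla reporter assay: after 16 h compound treatment and 2 h substrate loading, CellTiter-Glo is added and luminescence read 30 min later.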

[9] = target: Peroxisome proliferator-activated receptor delta (Homo sapiens) (UniProt Q03181); assay: qHTS assay to identify small molecule agonists of the peroxisome proliferator-activated receptor delta (PPARd) signaling pathway (AID 743212; calls by dose curve)
Outline: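 HEK293H PPARd-bla cells; 5 h preincubation 37 C/5% CO2; compound (DMSO) 37 C; LiveBLAzer B/G FRET substrate 2 h RT; fluorescence intensity.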

[10] = target: Vitamin D3 receptor (Homo sapiens) (UniProt P11473); assay: qHTS assay to identify small molecule agonists of the vitamin D receptor (VDR) signaling pathway (AID 743222; calls by dose curve)
Outline: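 Quantitative HTS agonist-mode screen: compounds in DMSO were pin-transferred onto VDR-bla cells and incubated 16 h at 37C, 5% CO2. Reporter activity was detected with LiveBLAzer B/G FRET substrate after 2 h at room temperature.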

Row | Structure (SMILES) | Potency [1] | Potency [2] | outcome [3] | Potency [4] | outcome [5] | Potency [6] | outcome [7] | Potency [8] | outcome [9] | outcome [10]
1 | O=C(O)C(F)(F)C(F)(F)C(F)(F)C(F)(F)C(F)(F)C(F)(F)F | inactive | inactive | inactive | inactive | inactive | inactive | inactive | inactive | – | –
2 | CC(Cl)(Cl)Cl | – | inactive | – | inactive | – | inactive | inactive | inactive | inactive | –
3 | C#CCOC(=O)/C=C(C)/C=C/CC(C)CCCC(C)C (stereo not drawn) | – | inactive | inactive | inactive | inactive | inactive | inactive | – | inactive | inactive
4 | C=CCN1CC[C@]23CCCC[C@H]2[C@H]1Cc1ccc(O)cc13 | inactive | – | inactive | inactive | inactive | inactive | inactive | inactive | – | inactive
5 | NCC1(CC(=O)O)CCCCC1 | inactive | – | – | inactive | – | inactive | – | inactive | inactive | inactive
6 | CN1COCN(Cc2cnc(Cl)s2)/C1=N\[N+](=O)[O-] | – | inactive | inactive | inactive | inactive | inactive | inactive | inactive | inactive | inactive
7 | Oc1ccc(Cc2ccc(O)cc2)cc1 | – | inactive | – | inactive | – | inactive | – | inactive | inactive | –
8 | CC(C)(C)c1cc(O)ccc1O | – | 54.9 µM (active) | inactive | inactive | inactive | inactive | – | inactive | inactive | –
9 | Clc1nc(Cl)nc(Nc2ccccc2Cl)n1 | inactive | – | – | inactive | – | inactive | – | inactive | inactive | –
10 | CN(CCO)CCO | – | inactive | inactive | – | inactive | inactive | inactive | inactive | inactive | inactive
11 | CCN1CCCC1CNC(=O)C(O)(c1ccccc1)c1ccccc1 (stereo not drawn) | inactive | – | inactive | inactive | inactive | inactive | inactive | inactive | – | inactive
12 | O=C(O)C(Br)(Br)Br | inactive | – | – | inactive | – | inactive | inactive | inactive | inactive | inactive
13 | C[C@H]1CCCC(=O)CCC/C=C/c2cc(O)cc(O)c2C(=O)O1 | inactive | – | – | – | – | inactive | – | 42.1 µM (active) and inactive | inactive | –
14 | COc1cccc([C@@]2(O)CCCC[C@@H]2CN(C)C)c1 | inactive | – | – | inactive | – | inactive | – | inactive | inactive | –
15 | CCCC[N+](=O)[O-] | inactive | – | inactive | inactive | inactive | inactive | inactive | inactive | – | inactive
16 | CS(=O)(=O)Cl | – | inactive | – | inactive | – | inactive | inactive | inactive | inactive | –
17 | CC(C)[C@]12CC(=O)[C@H](C)[C@H]1C2 | – | inactive | inactive | inactive | inactive | inactive | inactive | inactive | inactive | –
18 | CNC(=O)NC(O)C(Cl)(Cl)Cl (stereo not drawn) | – | inactive | – | inactive | – | inactive | inactive | inactive | inactive | inactive
19 | CC(=NC#N)N(C)Cc1ccc(Cl)nc1 | inactive | – | – | inactive | – | inactive | inactive | inactive | inactive | –

Row | Structure (SMILES) | Potency [1] | Potency [2] | outcome [3] | Potency [4] | outcome [5] | Potency [6] | outcome [7] | Potency [8] | outcome [9] | outcome [10]
20 | CC(=O)OCC1=C(C(=O)O)N2C(=O)[C@@H](N)[C@H]2SC1 | – | inactive | inactive | inactive | inactive | inactive | inactive | inactive | inactive | inactive
21 | C[C@]12C=CC(=O)C=C1CC[C@@H]1[C@@H]2CC[C@@]2(C)[C@H]1CC[C@]2(C)O | – | – | – | inactive | – | inactive | inactive | inactive | – | –
22 | CCCC(C)C1(CC)C(=O)N=C(S)NC1=O (stereo not drawn) | inactive | – | – | inactive | – | inactive | inactive | inactive | – | inactive
23 | Nc1c(Cl)c(F)nc(OCC(=O)O)c1Cl | inactive | – | – | – | – | inactive | inactive | inactive | – | inactive
24 | CNC(=O)O/N=C(/CSC)C(C)(C)C | inactive | – | – | inactive | – | inactive | inactive | inactive | – | inactive
25 | CCN(CCO)CCn1c(Cc2ccccc2)nc2c1c(=O)n(C)c(=O)n2C | inactive | – | inactive | – | inactive | inactive | – | inactive | – | –
26 | CCCOC(=O)Cc1ccc(OCC(=O)N(CC)CC)c(OC)c1 | – | – | inactive | inactive | inactive | inactive | – | inactive | – | –
27 | Oc1ccc2c3c1O[C@H]1[C@@H](O)C=C[C@H]4[C@@H](C2)NCC[C@@]341 | inactive | – | inactive | inactive | inactive | inactive | inactive | inactive | – | –
28 | C=C1C[C@@H]2[C@H](CC[C@]3(C)C(=O)CC[C@@H]23)[C@@]2(C)C=CC(=O)C=C12 | inactive | – | inactive | inactive | – | inactive | – | inactive | – | inactive
29 | CCCCCCC1CCOC1=O (stereo not drawn) | inactive | – | – | inactive | – | inactive | – | inactive | – | –
30 | CCOP(=S)(OCC)SCCl | inactive | – | inactive | inactive | inactive | inactive | – | inactive | – | –
31 | CC(C)[N+](C)(CCC(C(N)=O)(c1ccccc1)c1ccccc1)C(C)C | inactive | – | – | – | – | inactive | – | inactive | – | –
32 | CON(C)C(=O)Nc1ccc(Br)c(Cl)c1 | – | – | – | inactive | – | inactive | – | inactive | – | inactive
33 | NC(=O)OCCCc1ccccc1 | inactive | – | – | inactive | – | inactive | – | inactive | – | –
34 | Cc1ccc(-c2nc3ccc(C)cn3c2CC(=O)N(C)C)cc1 | inactive | – | – | – | – | inactive | inactive | inactive | – | –
35 | CNC(=O)Oc1ccccc1C(C)C | inactive | – | – | inactive | – | inactive | – | inactive | – | inactive
36 | O=CCCl | inactive | – | – | inactive | – | inactive | inactive | inactive | – | inactive
37 | CCCN1CCC[C@@H]2Cc3[nH]ncc3C[C@H]21 | – | – | inactive | inactive | inactive | inactive | – | inactive | – | –
38 | CCCN1CCC[C@@H]2Cc3nc(N)ncc3C[C@H]21 | – | – | – | inactive | – | inactive | inactive | inactive | – | inactive

Row | Structure (SMILES) | Potency [1] | Potency [2] | outcome [3] | Potency [4] | outcome [5] | Potency [6] | outcome [7] | Potency [8] | outcome [9] | outcome [10]
39 | CCOC(=O)C(SP(=S)(OC)OC)c1ccccc1 (stereo not drawn) | inactive | – | inactive | – | inactive | inactive | inactive | inactive | – | inactive
40 | CCNc1nc(NCC)nc(SC)n1 | – | – | – | inactive | – | inactive | inactive | inactive | – | –
41 | O=[N+]([O-])c1cccc(CCl)c1 | inactive | – | – | inactive | – | inactive | inactive | inactive | – | inactive
42 | CC[C@H](N)c1ccccc1 | inactive | – | – | inactive | – | inactive | inactive | inactive | – | inactive
43 | C/C(=N\NC(=O)Nc1cc(F)cc(F)c1)c1ncccc1C(=O)O | inactive | – | inactive | – | inactive | inactive | inactive | inactive | – | –
44 | Cc1ccc(S(=O)(=O)N[C@@H](CCCCN)C(=O)CCl)cc1 | inactive | – | inactive | inactive | inactive | inactive | – | inactive | – | –
45 | CCCCCCCCBr | inactive | – | inactive | inactive | inactive | inactive | inactive | inactive | – | –
46 | NC(=O)CS(=O)C(c1ccccc1)c1ccccc1 (stereo not drawn) | inactive | – | – | inactive | – | inactive | – | inactive | – | –
47 | N#CC(Br)(Br)C(N)=O | inactive | – | – | – | – | inactive | – | inactive | – | –
48 | CC(C)(C1CCC(O)CC1)C1CCC(O)CC1 (stereo not drawn) | inactive | – | – | inactive | – | inactive | inactive | inactive | – | inactive
49 | O=C(Cl)OCc1ccccc1 | inactive | – | – | inactive | – | inactive | – | inactive | – | –
50 | CCNP(=S)(OC)O/C(C)=C/C(=O)OC(C)C (stereo not drawn) | inactive | – | – | inactive | – | inactive | inactive | inactive | – | –
51 | S=C=S | inactive | – | – | inactive | – | inactive | inactive | inactive | – | inactive
52 | O=C(NC(O)C(Cl)(Cl)Cl)NC(O)C(Cl)(Cl)Cl (stereo not drawn) | inactive | – | – | inactive | – | inactive | inactive | inactive | – | inactive
53 | CCC(C)C(C)(COC(N)=O)COC(N)=O (stereo not drawn) | inactive | – | – | inactive | – | inactive | – | inactive | – | –
54 | Cc1ccc2cc(C)ccc2c1 | inactive | – | inactive | inactive | inactive | inactive | – | inactive | – | –
55 | O=[N+]([O-])CCO | inactive | – | – | inactive | – | – | – | inactive | – | –
56 | ClCCCCCCCl | inactive | – | – | inactive | – | inactive | inactive | inactive | – | inactive
